# IDE cell activ = boosts human insulin-degrading enzyme activity in HEK cells; P14735; FAbeta-B cleavage, fluorescence polarization; 0% vehicle, 100% cell-free pure enzyme wells; activation, % at 5.96 µM; 0.073% of 340,000 active; AID 493087;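 active = activation above the mean of all tested compounds plus 3 SD, set per screening campaign, cut at about 17% in these data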
# IDE inh = inhibits human insulin-degrading enzyme in HEK cells; P14735; FAbetaB cleavage, fluorescence polarization; inhibition, % at 5.59 µM; 0.41% of 320,000 active; AID 434962;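 active = percent inhibition above the average of all tested compounds plus 3 SD, set per screening campaign, cut at about 16% in these data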;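 note: IDE supplied by intact live HEK cells; FP after avidin binding of uncleaved biotin substrate so inhibition keeps polarization high; 0% = DMSO wells and 100% = 60 µM reference IDE inhibitor Ii1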
# Cardiac RTF inh = cardiac RTF calcium desensitization; 0.12% of 340,000 active; inhibition, % at 7.15 µM; IANBD-labeled cardiac RTF, Ca2+ fluorescence; P19429+P45379; AID 493244;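 active = inhibition above the mean inhibition of all tested compounds plus 3 SD, cut at about 17% in these data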;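 note: assay run at fixed EC70 calcium of 1.6 mM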
# TPT1 inh = C. albicans TPT1 enzyme inhibition; inhibition, % at 5 µM; 0.81% of 300,000 active; recombinant caTPT1, FP RNA substrate dephosphorylation;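 active = inhibition above the mean of all tested compounds plus 3 SD, set per screening campaign, cut at about 24% in these data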;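 note: plate controls were DMSO alone for no effect and ferristatin control at 100 nM for full effect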
# RTF Ca sens act = cardiac RTF calcium sensitization; P19429+P45379; activation, % at 7.2 µM; AID 493008; 0.24% of 340,000 active; IANBD-labeled TnC RTF fluorescence at EC20 calcium; 0% EC20 calcium, 100% full calcium;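 active = activation above the mean over all tested compounds plus 3 SD, cut at about 30% in these data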;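 note: rise in fluorescence read as greater calcium sensitivity of cardiac thin filaments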
# CRFR2-BP ag = CRF-BP/CRF-R2 complex agonism. HEK293 CRF-R2/CRF-BP, calcium dye fluorescence (FLIPR); percent of saturating CRF peptide response. activation, % at 13.2 µM. 0.46% of 350,000 active;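 active = activation of at least 50%, plus an integration ratio under a set limit after plate pattern correction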;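 note: plate controls were neutral control wells without compound for no effect and CRF at EC100 for full effect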
# TPT1 inh confirm = TPT1 (C. albicans) inhibition, confirmation; 74% of 2,400 active; shares compounds with TPT1 inh; recombinant caTPT1, fluorescence polarization, RNase T1 coupled; inhibition, % at 5 µM;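 active = inhibition above the primary screen limit, the mean inhibition of all tested compounds plus 3 SD, cut at about 25% in these data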
# RNase T1 counter = RNase T1 inhibition in TPT1 counter-screen; shares compounds with TPT1 inh; RNase T1 cleavage, fluorescence polarization, 1536-well; inhibition, % at 5 µM; 83% of 2,400 active;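 active = inhibition above the solvent-only control well mean plus 3 SD, limit set per screening run, cut at about 23% in these data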;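 note: plate controls were DMSO wells with enzyme for no effect and wells without RNase T1 for full effect; inhibitors block cleavage so intact labeled substrate keeps polarization high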
# IDE inh confirm = cellular human IDE inhibition, confirmation | 51% of 1,200 active | inhibition, % at 5.59 µM | shares compounds with IDE inh | AID 435028 | HEK cells, FAbetaB cleavage, fluorescence polarization;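 active = mean inhibition across triplicate wells above the cutoff set by the earlier primary insulin-degrading enzyme screen, cut at about 16% in these data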;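 note: 0% = DMSO wells and 100% = 60 µM reference IDE inhibitor Ii1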
# HEK cytotox = counter-screen for IDE inhibitors: cytotoxicity in HEK cells; inhibition, % at 5.59 µM; AID 449730; 28% of 1,200 active; shares compounds with IDE inh; HEK293 cytotoxicity, ATP luminescence; in the data active = inhibition above about 22%;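 note: 0% = vehicle wells and 100% = reference cytotoxic drug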
# FP fluor counter = counter-screen for IDE inhibitors: fluorescent artifacts | shares compounds with IDE inh | FP counterscreen for fluorescent artifacts, IDE probe project | IC50, µM | 30 tested, under 10 active; call rule not given here
# RTF inh confirm = confirmation of inhibitors of cardiac thin filament calcium sensitivity | shares compounds with Cardiac RTF inh | AID 504635 | reconstituted cardiac thin filaments, calcium sensitivity fluorescence | 8% of 360 active | inhibition, % at 7.15 µM; in the data active = inhibition above about 18%
# Active calls of the source: *; i = inactive; nt = no result given; + = active, no number; ! = not confirmed by another sample. A selection: hits, their analogues and other compounds. The true share with any hit is near 1.5%.
SMILES,IDE cell activ,IDE inh,Cardiac RTF inh,TPT1 inh,RTF Ca sens act,CRFR2-BP ag,IDE inh confirm,HEK cytotox,others
N#Cc1c2c(c[nH]c1=O)CCN2Cc1ccccc1,-26,16*,-1,5,-2,-1,15,4,
O=C1CCC/C(=N/NC(=O)c2sc3ccccc3c2Cl)C1,-15,26*,-108,98*,36*,53*,27*,2,TPT1 inh confirm=110*;RNase T1 counter=108*
COc1cc(/C=N/n2c(-c3ccc4c(c3)NC(=O)CO4)csc2=Nc2cccc(C)c2)ccc1O,-3,7,2,-1,1,-6,nt,nt,
Cc1ccc(S(=O)(=O)N2CC3(O)CN(C(=O)OC(C)C)N(C(=O)OC(C)C)CC3(OC(=O)NCc3ccccc3)C2)cc1 (stereo not given),nt,nt,nt,nt,nt,-1,nt,nt,
CCCN1C(=O)/C(=C/c2ccc(N3CCOCC3)cc2)NC1=S,-25,16*,-26,138*,22,171*,31*,17,TPT1 inh confirm=143*;RNase T1 counter=139*
COc1cc(/C=C/C(=O)CC(=O)/C=C/c2ccc(O)c(OC)c2)ccc1O,-63,31*,-63,139*,57*,214*,81*,9,TPT1 inh confirm=147*;RNase T1 counter=135*
COc1cc(/C=C(\C#N)C(=O)NCCc2ccccc2)cc(OC)c1O,-62,44*,-17,76*,6,67*,76*,12,TPT1 inh confirm=104*;RNase T1 counter=106*
Fc1ccc(C2CC(c3ccco3)=NN2c2ccccc2)cc1 (stereo not given),3,2,7,3,-2,2,nt,nt,
O=C(COC(=O)COc1ccc(Cl)cc1)NCc1ccc2c(c1)OCO2,1,3,1,nt,1,0,nt,nt,
O=C(O)CC12CC3CC(C1)CC(n1ncc(NCc4ccc(F)cc4Cl)c(Cl)c1=O)(C3)C2,-15,28*,8,3,-3,2,21*,5,
O=C1NC(=S)S/C1=C/c1ccc(OC(=O)c2ccco2)cc1,-1,6,4,17,1,-1,nt,nt,
N#C/C(=C/c1ccc(-c2ccc(S(N)(=O)=O)cc2)o1)c1nc2ccccc2s1,-48,40*,-466,73*,347*,203*,78*,24*,TPT1 inh confirm=41*;RNase T1 counter=50*
CCCSc1nc2sc3c(c2c(=O)[nH]1)CC(C)CC3 (stereo not given),7,5,0,2,3,2,nt,nt,
CNC(=O)c1c(NC(=O)c2ccc(S(=O)(=O)N3CCCC3)cc2)sc2c1CCN(C(C)C)C2,nt,43*,nt,148*,nt,nt,6,16,TPT1 inh confirm=153*;RNase T1 counter=145*
CCN(CC(=O)Nc1cc(S(=O)(=O)N2CCCCC2)ccc1C)Cc1ccccc1,3,6,-12,-2,-5,0,nt,nt,
NC(=S)N/N=C\c1ccc(-c2cccc(Cl)c2Cl)o1,-29,27*,-3,3,4,1,3,28*,
O=C(CN1CCN(c2cccc(Cl)c2)CC1)NC1CCCc2ccccc21 (stereo not given),5,-2,-1,0,-7,0,nt,nt,
Cc1ccc(NC(=O)c2ccccc2NS(=O)(=O)c2ccc(F)cc2)cc1S(=O)(=O)N1CCCCC1,2,0,-5,-6,6,46,nt,nt,
CC(C)C(C(=O)O)N1C(=O)/C(=C/C=C/c2ccco2)SC1=S (stereo not given),2,0,83*,83*,-39,4,nt,nt,TPT1 inh confirm=88*;RNase T1 counter=64*;RTF inh confirm=40*
COc1cc(/C=C/C(=O)c2ccc3c(c2)OCO3)cc(Cl)c1O,-203,160*,-21,82*,18,135*,88*,12,TPT1 inh confirm=94*;RNase T1 counter=96*
CC(=O)c1nnn(-c2ccc([N+](=O)[O-])cc2)c1C,-3,10,-2,0,-4,-1,nt,nt,
O=C(CSc1nnc(-c2cccc(Cl)c2)n1Cc1ccco1)Nc1ccc2cn[nH]c2c1,nt,nt,nt,nt,nt,nt,nt,nt,FP fluor counter=>55
Cn1nnnc1SCC(=O)Nc1ncc(C(F)(F)F)cc1Cl,1,3,-7,nt,4,2,nt,nt,
NS(=O)(=O)c1cc(C(=O)NC2CCSc3ccccc32)ccc1Cl (stereo not given),0,1,31*,54*,-53,-3,nt,nt,TPT1 inh confirm=67*;RNase T1 counter=3;RTF inh confirm=4
CN(C)c1[nH]c(=O)c(C#N)c2c1CCN2Cc1ccccc1,1,4,-7,0,0,-2,nt,nt,
SMILES,IDE cell activ,IDE inh,Cardiac RTF inh,TPT1 inh,RTF Ca sens act,CRFR2-BP ag,IDE inh confirm,HEK cytotox,others
COc1cccc(C2=CC(c3ccc(N(C)C)cc3)n3nnnc3N2)c1 (stereo not given),-27,44*,-9,28*,-2,6,37*,39*,TPT1 inh confirm=11;RNase T1 counter=17
Cc1nc2ccccc2c(=O)n1-c1ccc(NS(=O)(=O)c2ccccc2)cc1,4,6,-4,3,-5,-1,nt,nt,
COc1cc(/C=C2\SC(=S)N(NC(C)=O)C2=O)ccc1OC(=O)c1ccco1,-17,22*,-11,nt,6,0,66*,11,FP fluor counter=>55
CCC(C)N(C(=O)CSc1nc2ccc(OC)cc2[nH]1)C1CCS(=O)(=O)C1 (stereo not given),4,-6,-15,-4,-2,-1,nt,nt,
O=C(NCc1cc(C(F)(F)F)ccc1Cl)c1cccc2c1C(=O)c1ccc(Cl)cc1S2(=O)=O,nt,0,nt,nt,nt,nt,nt,nt,
CC1=NN(c2ccccc2)C(=O)C1N=Nc1ccc(C)cc1 (stereo not given),nt,1,nt,-2,nt,nt,nt,nt,
N#CC1=C(N)Oc2cc(O)ccc2C1c1ccncc1 (stereo not given),-16,131*,7,20,-4,1,11,11,
O=C(CSc1nnc(-c2cccc(Cl)c2)n1Cc1ccco1)c1ccc2ccccc2c1,nt,nt,nt,nt,nt,nt,nt,nt,FP fluor counter=>55
Cc1ccc(NS(=O)(=O)c2cc([N+](=O)[O-])ccc2N/N=C/c2sc(N3CCOCC3)nc2-c2ccccc2)c(C)c1,0,1,-19,56*,10,19,nt,nt,TPT1 inh confirm=55*;RNase T1 counter=73*
O=c1cc(O)c2sc(Nc3cccc(C(F)(F)F)c3)nc2[nH]1,2,-8,5,0,3,0,nt,nt,
COc1cc(/C=C/c2nc3ccc([N+](=O)[O-])cc3s2)ccc1OCC(=O)O,nt,7,nt,12,nt,nt,nt,nt,
COc1ccc(NC(=O)/C(C#N)=C\c2ccc(N3CCOCC3)o2)cc1,-173,126*,-161,+,135*,223*,145*,18,TPT1 inh confirm=198*;RNase T1 counter=177*
CC(C)(C)NS(=O)(=O)c1ccc(CCC(=O)NCc2ccccn2)cc1,-1,7,-11,-1,4,3,nt,nt,
CC(=O)NC(c1ccc(C)cc1)c1cc([N+](=O)[O-])c2cccnc2c1O (stereo not given),-5,6,-42,1,-2,-1,nt,nt,

# Compound activity: PubChem, several laboratories
